The supplement of paper PMC10849652
Targets with a hit are over-represented here; the source holds about 7,900 in all. About 0.6% of all pairs of compound and target were hits. A number with no mark means an inactive call.

How the values were obtained:
Assay in all cases: log2 fold change, soluble protein after heating vs DMSO (PISA); higher = thermal stabilisation; K562 cells, 10 uM, 30 min; active = over 0.2 and 3.5 SD of the protein, either way, in both replicates (recomputed)
erlotinib = compound: C#Cc1cccc(Nc2ncnc3cc(OCCOC)c(OCCOC)cc23)c1 [erlotinib]
Outline: (§1)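 Soluble protein was quantified by TMTpro 16plex LC-MS/MS after channel sums were equalised. It was obtained as the supernatant after 21,000xg for 90 min from pooled aliquots of K562 cells (2×10^6 cells/mL, 10 μM compound, 30 min) heated for 3 min across 48°C-58°C and extracted in PBS with 0.5% NP-40 at 4°C. Thermal stability values are relative to control samples and come from duplicates. They are given as log2 fold changes.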

[1] = compound: C/C(=N\NC(=O)C1=CC(=CC=C1)S(=O)(=O)N2CCOCC2)/C3=C(C=CC(=C3)Cl)O
Outline: as §1

[2] = compound: C1=CC(=C(C=C1Cl)C2=NC3=NC=CN=C3C(=N2)NC4=CC=NC=C4)F
Outline: as §1

[3] = compound: C1=CC(=CC=C1C2=NC3=C(N2)C=C(C=C3)C(=O)N)OC4=CC=C(C=C4)Cl
Outline: as §1

[4] = compound: C1=CC2=C(C=CC(=C2)/C=C\3/C(=O)NC(=NCC4=CC=CS4)S3)N=C1
Outline: as §1

[5] = compound: C1=CC2=NC=CN=C2C=C1/C=C/3\C(=O)NC(=O)S3
Outline: as §1

[6] = compound: C1=CC=C(C=C1)C2=NC(=C(N2)C3=CC=NC=C3)C4=CC(=C(C=C4)Cl)O
Outline: as §1

[7] = compound: C1=CC=C2C(=C1)C3=NNC4=CC=CC(=C43)C2=O
Outline: as §1

[8] = compound: C1CCN(C1)C(=O)NC2=CC=CC(=C2)NC3=NC=C(C(=N3)NCCC4=CN=CN4)Br
Outline: as §1

[9] = compound: C1CN(CCC1(CC2=CC=C(C=C2)Cl)N)C3=NC=NC4=C3C=CN4
Outline: as §1

Chain of UniProt Q9NXW9 (Q9NXW9 whole entry, looked up): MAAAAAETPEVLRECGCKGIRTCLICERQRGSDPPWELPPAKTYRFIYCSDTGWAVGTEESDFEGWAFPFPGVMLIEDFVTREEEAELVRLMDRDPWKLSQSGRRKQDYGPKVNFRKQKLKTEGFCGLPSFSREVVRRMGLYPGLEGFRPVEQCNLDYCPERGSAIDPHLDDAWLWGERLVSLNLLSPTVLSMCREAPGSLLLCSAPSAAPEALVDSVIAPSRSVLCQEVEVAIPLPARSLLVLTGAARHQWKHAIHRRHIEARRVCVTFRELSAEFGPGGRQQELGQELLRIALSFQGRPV
Chain of UniProt P56385 (P56385 whole entry, looked up): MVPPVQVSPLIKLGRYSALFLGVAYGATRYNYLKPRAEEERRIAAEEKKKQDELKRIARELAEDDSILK
Chain of UniProt Q86UU0 (Q86UU0 whole entry, looked up): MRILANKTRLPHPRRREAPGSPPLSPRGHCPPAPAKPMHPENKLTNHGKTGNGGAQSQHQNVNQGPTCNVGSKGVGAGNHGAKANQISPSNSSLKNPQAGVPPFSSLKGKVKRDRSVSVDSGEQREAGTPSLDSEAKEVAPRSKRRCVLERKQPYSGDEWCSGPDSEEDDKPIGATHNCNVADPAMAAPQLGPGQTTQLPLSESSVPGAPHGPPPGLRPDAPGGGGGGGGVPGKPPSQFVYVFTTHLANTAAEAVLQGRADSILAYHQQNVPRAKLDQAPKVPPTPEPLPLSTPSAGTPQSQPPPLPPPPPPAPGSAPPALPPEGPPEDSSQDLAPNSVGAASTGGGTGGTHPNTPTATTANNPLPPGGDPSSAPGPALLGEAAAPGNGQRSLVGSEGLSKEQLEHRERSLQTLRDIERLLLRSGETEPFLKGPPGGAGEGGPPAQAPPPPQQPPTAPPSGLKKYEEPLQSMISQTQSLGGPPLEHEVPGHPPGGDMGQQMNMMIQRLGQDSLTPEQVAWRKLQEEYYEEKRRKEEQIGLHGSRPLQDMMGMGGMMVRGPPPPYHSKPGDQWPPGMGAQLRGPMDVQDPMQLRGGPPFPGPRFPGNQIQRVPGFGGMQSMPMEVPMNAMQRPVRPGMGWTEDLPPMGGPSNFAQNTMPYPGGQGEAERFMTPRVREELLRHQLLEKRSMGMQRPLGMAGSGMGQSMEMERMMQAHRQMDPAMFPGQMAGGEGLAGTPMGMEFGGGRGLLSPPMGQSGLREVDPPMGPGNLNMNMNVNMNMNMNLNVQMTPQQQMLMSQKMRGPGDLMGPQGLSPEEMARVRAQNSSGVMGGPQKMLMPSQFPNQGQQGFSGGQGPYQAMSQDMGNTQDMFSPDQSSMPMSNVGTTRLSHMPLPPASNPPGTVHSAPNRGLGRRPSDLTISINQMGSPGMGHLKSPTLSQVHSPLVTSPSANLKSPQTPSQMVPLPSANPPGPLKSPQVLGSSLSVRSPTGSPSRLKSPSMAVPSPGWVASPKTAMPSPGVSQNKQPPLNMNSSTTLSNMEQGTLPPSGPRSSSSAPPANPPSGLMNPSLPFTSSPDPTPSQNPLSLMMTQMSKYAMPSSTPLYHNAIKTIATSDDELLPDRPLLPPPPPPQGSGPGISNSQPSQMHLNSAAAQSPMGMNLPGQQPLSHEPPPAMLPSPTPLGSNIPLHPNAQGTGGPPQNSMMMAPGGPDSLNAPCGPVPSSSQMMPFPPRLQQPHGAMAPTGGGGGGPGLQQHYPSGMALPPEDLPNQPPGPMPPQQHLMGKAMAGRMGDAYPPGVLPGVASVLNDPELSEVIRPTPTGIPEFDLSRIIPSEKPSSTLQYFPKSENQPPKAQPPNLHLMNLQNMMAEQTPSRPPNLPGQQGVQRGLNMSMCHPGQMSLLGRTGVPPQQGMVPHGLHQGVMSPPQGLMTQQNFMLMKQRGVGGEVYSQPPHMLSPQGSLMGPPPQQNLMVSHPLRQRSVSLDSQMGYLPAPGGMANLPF
Chain of UniProt O43865 (O43865 whole entry, looked up): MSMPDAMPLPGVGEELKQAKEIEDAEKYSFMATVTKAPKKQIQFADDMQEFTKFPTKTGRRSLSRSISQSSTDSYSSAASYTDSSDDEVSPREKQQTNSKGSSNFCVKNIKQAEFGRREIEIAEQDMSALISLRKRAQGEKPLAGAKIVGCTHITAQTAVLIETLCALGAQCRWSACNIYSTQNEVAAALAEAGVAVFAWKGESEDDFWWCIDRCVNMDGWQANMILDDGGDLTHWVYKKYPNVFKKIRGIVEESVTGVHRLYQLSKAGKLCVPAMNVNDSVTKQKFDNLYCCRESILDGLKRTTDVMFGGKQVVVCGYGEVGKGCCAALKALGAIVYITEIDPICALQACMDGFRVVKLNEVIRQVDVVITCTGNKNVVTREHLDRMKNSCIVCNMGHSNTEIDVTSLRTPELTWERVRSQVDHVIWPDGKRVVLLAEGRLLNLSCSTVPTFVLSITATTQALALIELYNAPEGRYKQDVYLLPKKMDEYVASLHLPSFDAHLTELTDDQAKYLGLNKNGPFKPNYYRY
Chain of UniProt O00763 (O00763 whole entry, looked up): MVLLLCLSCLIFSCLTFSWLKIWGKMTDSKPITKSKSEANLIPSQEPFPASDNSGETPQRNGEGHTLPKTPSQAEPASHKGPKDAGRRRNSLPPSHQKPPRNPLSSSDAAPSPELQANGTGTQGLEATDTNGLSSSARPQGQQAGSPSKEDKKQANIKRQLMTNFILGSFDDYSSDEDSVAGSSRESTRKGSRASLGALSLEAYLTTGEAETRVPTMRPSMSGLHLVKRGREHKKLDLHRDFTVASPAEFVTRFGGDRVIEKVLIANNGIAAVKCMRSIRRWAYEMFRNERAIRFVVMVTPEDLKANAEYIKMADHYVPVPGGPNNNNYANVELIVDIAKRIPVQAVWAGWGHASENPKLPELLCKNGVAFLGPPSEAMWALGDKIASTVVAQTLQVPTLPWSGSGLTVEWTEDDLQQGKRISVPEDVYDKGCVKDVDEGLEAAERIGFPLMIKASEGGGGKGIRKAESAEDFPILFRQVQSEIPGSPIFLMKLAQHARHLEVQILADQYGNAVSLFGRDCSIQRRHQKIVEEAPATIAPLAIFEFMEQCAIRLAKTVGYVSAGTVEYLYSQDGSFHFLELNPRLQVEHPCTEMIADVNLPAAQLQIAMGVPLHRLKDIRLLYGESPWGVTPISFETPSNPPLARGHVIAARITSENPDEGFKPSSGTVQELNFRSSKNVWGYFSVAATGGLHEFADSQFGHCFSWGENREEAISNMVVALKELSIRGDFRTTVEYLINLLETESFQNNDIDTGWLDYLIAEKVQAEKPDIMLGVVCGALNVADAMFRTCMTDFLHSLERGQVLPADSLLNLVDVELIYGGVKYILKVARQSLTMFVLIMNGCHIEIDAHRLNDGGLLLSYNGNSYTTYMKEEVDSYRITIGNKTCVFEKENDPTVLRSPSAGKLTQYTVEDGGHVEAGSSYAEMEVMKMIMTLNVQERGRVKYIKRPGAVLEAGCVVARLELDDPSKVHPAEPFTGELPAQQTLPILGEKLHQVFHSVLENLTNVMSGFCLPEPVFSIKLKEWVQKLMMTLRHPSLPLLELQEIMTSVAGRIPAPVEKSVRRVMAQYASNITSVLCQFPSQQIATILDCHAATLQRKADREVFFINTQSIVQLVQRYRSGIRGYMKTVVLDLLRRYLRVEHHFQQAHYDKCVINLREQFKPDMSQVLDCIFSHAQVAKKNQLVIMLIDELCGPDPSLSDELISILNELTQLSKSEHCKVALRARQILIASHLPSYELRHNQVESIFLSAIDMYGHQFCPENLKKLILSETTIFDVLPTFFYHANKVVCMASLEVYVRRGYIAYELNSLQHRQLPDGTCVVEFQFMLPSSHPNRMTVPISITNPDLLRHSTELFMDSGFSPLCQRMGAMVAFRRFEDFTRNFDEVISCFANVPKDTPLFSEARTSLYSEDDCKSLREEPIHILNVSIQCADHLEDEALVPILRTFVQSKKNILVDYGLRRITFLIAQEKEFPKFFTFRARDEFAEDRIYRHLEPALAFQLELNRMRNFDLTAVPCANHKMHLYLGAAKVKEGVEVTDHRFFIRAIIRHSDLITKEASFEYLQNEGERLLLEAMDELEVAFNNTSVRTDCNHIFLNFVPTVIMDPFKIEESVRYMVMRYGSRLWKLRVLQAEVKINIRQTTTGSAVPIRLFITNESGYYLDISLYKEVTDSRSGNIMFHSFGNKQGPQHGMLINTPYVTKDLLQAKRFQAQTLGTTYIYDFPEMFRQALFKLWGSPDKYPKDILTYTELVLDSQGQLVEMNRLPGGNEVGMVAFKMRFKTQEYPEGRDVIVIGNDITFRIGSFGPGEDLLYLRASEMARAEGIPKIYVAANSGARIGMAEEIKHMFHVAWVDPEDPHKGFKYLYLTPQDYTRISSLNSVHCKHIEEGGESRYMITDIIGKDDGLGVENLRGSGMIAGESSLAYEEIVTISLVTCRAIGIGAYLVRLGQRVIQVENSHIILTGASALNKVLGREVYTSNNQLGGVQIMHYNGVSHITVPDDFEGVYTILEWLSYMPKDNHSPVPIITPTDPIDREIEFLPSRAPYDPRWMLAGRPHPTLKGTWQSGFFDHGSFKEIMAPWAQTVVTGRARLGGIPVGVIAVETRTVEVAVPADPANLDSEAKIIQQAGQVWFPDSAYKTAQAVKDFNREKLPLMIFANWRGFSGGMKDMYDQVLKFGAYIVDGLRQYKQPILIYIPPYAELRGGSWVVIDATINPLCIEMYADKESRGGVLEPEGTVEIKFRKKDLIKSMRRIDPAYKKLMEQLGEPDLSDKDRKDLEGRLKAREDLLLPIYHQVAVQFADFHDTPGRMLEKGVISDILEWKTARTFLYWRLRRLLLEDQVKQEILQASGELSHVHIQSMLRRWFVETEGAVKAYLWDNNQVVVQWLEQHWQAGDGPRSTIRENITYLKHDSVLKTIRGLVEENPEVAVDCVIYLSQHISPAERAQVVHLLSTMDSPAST
Chain of UniProt Q9Y587 (Q9Y587 whole entry, looked up): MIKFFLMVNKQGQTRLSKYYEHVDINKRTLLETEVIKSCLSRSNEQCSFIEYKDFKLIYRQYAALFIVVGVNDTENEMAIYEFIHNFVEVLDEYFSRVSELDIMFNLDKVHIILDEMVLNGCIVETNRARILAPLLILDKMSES

Target	log2 fold change (erlotinib)	log2 fold change [1]	log2 fold change [2]	log2 fold change [3]	log2 fold change [4]	log2 fold change [5]	log2 fold change [6]	log2 fold change [7]	log2 fold change [8]	log2 fold change [9]
ASS1 (UniProt P00966)	0.059	0.301 (active)	-0.05	0.008	-0.003	0.036	0.012	0.118	0.103	-0.037
ATF1 (UniProt P18846)	-0.058	0.244	0.129	-0.054	-0.221	0.023		0.039	-0.117	-0.024
ACACB (UniProt O00763)	0.048	-0.094	-0.212	-0.108	0.07	-0.123	0.132	-0.028	-0.059	-0.143
ADH5 (UniProt P11766)	-0.012	0.034	0.05	-0.016	0.001	0.007	-0.039	0.002	0.004	0.037
BID isoform 2 (UniProt P55957)	0.026	0.006	0.014	0.052	-0.04	0.012	-0.03	0.028	-0.05	0.034
ARHGAP25 isoform 4 (UniProt P42331)	0.07	0.165	0.109	-0.284	0.042	-0.192		-0.062	0.052	-0.147
AP4S1 (UniProt Q9Y587)	-0.014	-0.013	-0.015	0.078	-0.456 (active)	0		-0.111		
AGPS (UniProt O00116)	0.046	0.055	0.092	0.256 (active)	0.055	0.031	0.175	0.043	-0.01	0.077
ATP5ME (UniProt P56385)	0.013	0.037	0.136	-0.007	0.085	0.051	0.023	0.002	-0.051	0.013
ATRN (UniProt O75882)	0.006	0.037	-0.113	-0.148	0.098	0.04		-0.166	-0.052	0.018
ALKBH4 (UniProt Q9NXW9)	0.067	0.084	0.018	0.078	0.106	-0.129	0.032	-0.006	-0.074	0.091
ACSL5 isoform 3 (UniProt Q9ULC5)	0.044	0.039	-0.021	0.028	-0.029	-0.011	-0.007	0.047	-0.003	0.061
AHCYL1 (UniProt O43865)	0.083	-0.032	-0.008	-0.042	0.001	0.086	0.09	0.118	0.077	0.104
B4GALT1 (UniProt P15291)	-0.095	0.07	-0.018	0.047	-0.033	0.07	-0.035	0.024	-0.078	0.017
BRAF (UniProt P15056)	0.031	0.057	0.034	0.007	0.08	-0.012		-0.054	-0.088	0.024
BRD4 (UniProt O60885)	-0.151	0.078	0.054	0.003	0.025	-0.003	0.213	-0.002	-0.121	-0.117
AP2M1 (UniProt Q96CW1)	-0.067	0.006	-0.012	0.017	0.005	-0.016	0.036	-0.26 (active)	-0.367 (active)	-0.01
BPHL (UniProt Q86WA6)	-0.016	0.053	0.057	-0.016	0.142	0.058	-0.028	0.02	-0.38 (active)	0.182
BCL9L (UniProt Q86UU0)	0.01	-0.256	-0.008	0.049	0.036	-0.048	-0.128	0.07	-0.052	0.091
AARS2 (UniProt Q5JTZ9)	0.148	-0.035	0.058	-0.019	0.083	0.011	0.025	0.021	-0.003	0.021
AGRN (UniProt O00468)	0.064	-0.013	-0.039	-0.125	0.071	-0.048	0.366 (active)	0.024	-0.091	0.05
ATF7 isoform 6 (UniProt P17544)	-0.011	-0.148	-0.043	0.021	0.032	-0.055	0.08	0.085	-0.004	-0.117
BTAF1 (UniProt O14981)	0.04	0.078	0.072	0.005	0.048	-0.006	-0.038	-0.032	0.011	0.05
